Only some compounds are listed: those with a hit (about 3.1% of all), similar ones and a draw of the others.
rTrxR1 inhibitor = qHTS Assay for Inhibitors of Mammalian Selenoprotein Thioredoxin Reductase 1 (TrxR1): qHTS; 1% of 390,000 active; recombinant rTrxR1, NADPH fluorescence consumption, selenite substrate; Thioredoxin reductase 1, cytoplasmic (Rattus norvegicus), O89049; Potency, µM (series often up to 114 µM), inactives show at the top dose activity change, negative = inhibition, most hits filed as inhibitors; further: on the % scale 0 is the no-effect control and ±100 the full control effect; nearly all actives have a fitted effect of over 65% in size
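Rat TrxR1 (90 nM in the dispensed reagent) was pre-reduced with 400 uM NADPH for 5 min at room temperature, then incubated with compound for 15 min. After 400 uM selenite was added, NADPH fluorescence (Ex 340/Em 450 nm) was followed for 8 min.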
TrxR1 substrate = qHTS Assay for Substrates of Mammalian Selenoprotein Thioredoxin Reductase 1 (TrxR1): qHTS | Thioredoxin reductase 1, cytoplasmic (Rattus norvegicus), O89049 | purified TrxR1 substrate turnover, NADPH consumption readout | Potency, µM (top dose mostly 114 µM), for inactives: at the top dose activity change, negative = substrate turnover | 0.01% of 390,000 active | AID 588456, 2011; further: on the % scale 0 is the no-effect control and ±100 the full control effect; nearly all actives have a fitted effect of over 50% in size
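Rat TrxR1, dispensed at 90 nM, was prereduced with 400 uM NADPH (final) for 5 min at ~22 deg C, then incubated with compound 15 min before 400 uM selenite. A first-read NADPH fluorescence drop versus no-compound background flagged substrates.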
Nrf2 block = Nrf2 qHTS screen for inhibitors; A549 ARE-Fluc reporter, luciferase luminescence, 18-24 h; Potency, µM (highest dose often 46 µM), for inactives: at the top dose activity change, negative = inhibition, actives largely listed as inhibitors; 2.1% of 360,000 active; further: on the % scale 0 is the no-effect control and ±100 the full control effect; nearly all actives have a fitted effect of over 60% in size
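Quantitative HTS in A549 cells stably bearing an antioxidant response element-firefly luciferase construct. Inhibition of Nrf2-driven transcription was scored by luminescence after 18-24 h of compound exposure at 37 °C.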
Mito fusion act = qHTS Assay for Small Molecule Inhibitors of Mitochondrial Division or Activators of Mitochondrial Fusion. S. cerevisiae fusion-defective mutant growth rescue, CellTiterGlo 48 h. Potency, µM (top dose mostly 46.1 µM), for the others: at the highest dose growth rescue (activation), actives largely listed as activators. 0.23% of 320,000 active. AID 485298, 2010; further: % of control where 0% means no effect; nearly all actives have a fitted effect of over 45% in size
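Read-out: ATP-based luminescence (CellTiterGlo, 10 min ambient) reporting growth of fusion-defective ts yeast after 48 hours at 37C on glycerol/ethanol YPEG medium in the presence of compound.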
IDH1 R132H inh = qHTS for Inhibitors of mutant isocitrate dehydrogenase 1 (IDH1): qHTS; Isocitrate dehydrogenase [NADP] cytoplasmic (Homo sapiens), O75874; IDH1-R132H enzyme, NADPH consumption, diaphorase/resazurin fluorescence; Potency, µM (series often up to 76.6 µM), inactives show top-dose activity change, negative = inhibition, usual class: inhibitors; 0.093% of 390,000 active; further: on the % scale 0 is the no-effect control and ±100 the full control effect; nearly all actives have a fitted effect of over 65% in size
Target sequence (O75874 whole entry R132H, stated change not applied): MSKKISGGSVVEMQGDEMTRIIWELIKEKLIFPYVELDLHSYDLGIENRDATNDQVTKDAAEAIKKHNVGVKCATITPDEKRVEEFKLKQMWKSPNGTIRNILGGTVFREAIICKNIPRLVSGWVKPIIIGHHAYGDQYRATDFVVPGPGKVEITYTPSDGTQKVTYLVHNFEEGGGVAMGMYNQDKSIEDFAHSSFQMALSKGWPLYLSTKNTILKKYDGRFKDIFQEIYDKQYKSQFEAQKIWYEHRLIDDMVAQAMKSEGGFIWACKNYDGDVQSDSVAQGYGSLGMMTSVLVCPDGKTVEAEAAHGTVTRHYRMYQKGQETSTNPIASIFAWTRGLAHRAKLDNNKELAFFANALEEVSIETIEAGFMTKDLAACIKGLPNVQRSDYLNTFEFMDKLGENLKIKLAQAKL
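IDH1-R132H (0.5 ug/mL) preincubated 30 min with compound, then NADPH (0.016 mM) and alpha-KG (2 mM) added; 80 min at RT, pH 7.5. Remaining NADPH coupled via diaphorase/resazurin to fluorescence (540/590 nm); concentration-response curves normalized to no-enzyme control.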
A549 tox = Nrf2 qHTS screen for inhibitors: counterscreen for cytotoxicity. 0.16% of 390,000 active. A549 ARE-Fluc cells, CellTiter-Fluor viability, 18-24 h. Potency, µM (titrated, usually from 46 µM), for inactives: at the highest dose activity change, negative = cytotoxicity, hits mostly inhibitors; further: on the % scale 0 is the no-effect control and ±100 the full control effect
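A549 ARE_Fluc cells in 5% FBS OPTI-MEM were exposed to compounds in concentration-response for 18-24 h at 37 deg C. Viability was read by CellTiter-Fluor fluorescence (Ex 405/Em 525) after 30 min, before the luciferase read.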
Numbers without * were called inactive; u = inconclusive; x = no result given; [ ] = another dose, or the depositor's remark. The call rests on the fitted dose curve; in most records, active means well fitted curve in the direction sought with a large enough effect; inconclusive means small, poorly fitted or top-dose-only effect, or another doubt; inactive means no such curve, though single readings can be large; an effect the other way counts as inactive or inconclusive. Potency means the concentration at half of the fitted maximal effect.

SMILES | rTrxR1 inhibitor | TrxR1 substrate | Nrf2 block | Mito fusion act | IDH1 R132H inh | A549 tox
N#Cc1ccc(-c2nc3cc(Cl)ccc3c(=O)n2O)cc1 | 18% | -1% | -19% | -5% | -1% | -13%
COc1cccc(N2C(=O)c3ccccc3C2=O)c1 | x | x | 6% | x | x | 8%
O=C(Nc1cccc(S(=O)(=O)N2CCCCCC2)c1)c1ccc(Cl)nc1 | 10% | 0% | 21µM* | x | -2% | u
CN(C)c1ccc(/C=C2/CCCc3c2nc2ccccc2c3C(=O)O)cc1 | u | -1% | x | x | x | x
COCCn1c(C)cc(C2=NNC(=NC3CC3)SC2)c1C | -40% | 9%[57.1 µM] | 0.58µM* | 4% | 0% | -9%
COc1ccc(C2C(C(=O)/C=C/c3ccco3)=C(O)C(=O)N2CCN2CCOCC2)cc1 (centres undefined) | -83% | -2%[57.1 µM] | 5% | 8% | 4% | -25%
CCCCOC(=O)CSC1=C(C#N)C(c2ccccc2OCC)C(C#N)C(=O)N1 (centres undefined) | u | -10%[57.1 µM] | 10µM* | -3% | u | u
Cc1oc(-c2cccs2)nc1CS(=O)CC(=O)NCCCOC(C)C (centres undefined) | 13µM* | 1% | -7% | 1% | 0% | x
COc1cc2ncnc(N(C)Cc3csc(C)n3)c2cc1-c1ccc2c(c1)OCO2 | x | x | u | x | x | 0%
CCOC(=O)c1cccc(NC(=O)c2ccc(N(C)C)cc2)c1 | 13% | -8% | 16µM* | -3% | 5% | -6%
CCOCCCNC(=O)Cn1nc(C)n2c(cc3cc(C)ccc32)c1=O | 2% | 5% | u | x | -9% | -13%
COC(=O)c1ccccc1NC(=O)c1nc(S(=O)(=O)Cc2cccc(C)c2)ncc1Cl | 1.4µM* | 8% | 20% | x | -20% | -11%
C/C=C1\COC(C(=O)NCc2ccncc2)(C(F)(F)F)C=C1C=C1CCCCC1 (centres undefined) | 18µM* | -3% | u | x | 13% | u
Cc1ccc(CN2CC(C(=O)Nc3ccc(C)c(S(=O)(=O)N4CCCCC4)c3)CC2=O)cc1 (centres undefined) | -3% | -12% | 21µM* | x | 4% | u
COc1ccc(NCc2cc3ccc(OC)cc3n(CC(=O)Nc3ccc(C)c(C)c3)c2=O)cc1 | 27% | 0% | 25% | x | 0% | 10%
S=c1[nH]nc(-c2cc3ccccc3o2)n1Cc1ccccc1 | 3%[57.1 µM] | 47%[57.1 µM] | u | 14µM* | 11% | -1%
COc1cc(NC(=O)CSc2ccc(-c3ccco3)nn2)cc(OC)c1 | 35µM* | 2% | -19% | 2% | 3% | -7%
COC(=O)C1=C(C)NC(=O)NC1c1cn(-c2ccccc2)nc1-c1cccs1 (centres undefined) | -5% | -1% | -4% | -10% | 1% | -11%
Cc1ccccc1Cc1c(C)nc2c(C(=O)N3CCN(Cc4ccc5c(c4)OCO5)CC3)cnn2c1C | 22% | 25% | u | x | -2% | -10%
O/C(=C\c1nc2ccccc2[nH]1)c1cccs1 | 45µM* | 4% | u | 2% | -15% | 0%
Cc1cc(C)cc(C(=O)OCC(=O)Nc2cccc(S(=O)(=O)NC3=NCCCCC3)c2)c1 | 6% | -6% | 23µM* | -10% | -2% | u
O=C(c1ccc(CS(=O)(=O)c2ccc(Br)cc2)o1)N1CCOCC1 | u | 5% | 4% | -2% | -5% | -3%
Oc1ccc(NCc2ccccc2OCc2ccccc2Cl)cc1 | 32µM* | -9% | -2% | x | x | -10%
CC(C)c1ccc(S(=O)(=O)N2CCC(n3c(C(F)(F)F)nc4cccnc43)CC2)cc1 | 7%[57.1 µM] | -1%[57.1 µM] | -10% | x | 4% | 10%
Cc1cc(C(=O)O)ccc1N/C=C1\CCCC(C)C1=O (centres undefined) | -22% | -18% | u | 5% | -3% | -27%
